# Measured values published in article PMC7862700, “An all-to-all approach to the identification of sequence-specific readers for epigenetic DNA modifications on cytosine”.
# Experiments:
# Experiment in all cases: DAPPL (digital affinity profiling via proximity ligation, sequencing); 10 mM Tris-HCl pH 7.5, 50 mM NaCl, 1 mM DTT, 4% glycerol, room temperature, 30 min; GST-TFs on glutathione beads, 16-mer random dsDNA library, 0.1% formaldehyde crosslink after washing; high values mean tight binding
# [1] = target: T1, FEV (Homo sapiens, UniProt Q99581 1-238); settings: protein: recombinant; tags: N-terminal GST; dsDNA, one strand shown
# T1 sequence: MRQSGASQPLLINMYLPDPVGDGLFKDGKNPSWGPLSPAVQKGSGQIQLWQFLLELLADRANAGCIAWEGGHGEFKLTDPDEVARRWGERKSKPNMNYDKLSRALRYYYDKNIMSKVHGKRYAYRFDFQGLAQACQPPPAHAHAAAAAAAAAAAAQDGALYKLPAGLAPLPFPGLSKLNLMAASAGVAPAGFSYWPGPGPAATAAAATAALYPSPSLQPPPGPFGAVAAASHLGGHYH
# Summary of the method: (§1)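 Pools of DNA-barcoded human transcription factors, expressed in yeast as GST fusions on glutathione beads and combined with a tag-only sample, were incubated with 200 nmole of a 16-mer random double-stranded DNA library. Incubation took 30 min at room temperature in Tris/NaCl/DTT/glycerol buffer and was followed by washing, 0.1% formaldehyde crosslinking, proximity ligation (BsaI/T4 ligase, 1 h, 37 °C), PCR amplification and sequencing on an Illumina NextSeq500. Binding signal is the ratio of a hexamer's read frequency for a factor to its frequency for the tag-only sample.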
# [2] = target: ETV5 (Homo sapiens, UniProt P41161 1-510); settings: protein: recombinant; tags: N-terminal GST; dsDNA, one strand shown
# Chain of ETV5 (P41161 whole entry): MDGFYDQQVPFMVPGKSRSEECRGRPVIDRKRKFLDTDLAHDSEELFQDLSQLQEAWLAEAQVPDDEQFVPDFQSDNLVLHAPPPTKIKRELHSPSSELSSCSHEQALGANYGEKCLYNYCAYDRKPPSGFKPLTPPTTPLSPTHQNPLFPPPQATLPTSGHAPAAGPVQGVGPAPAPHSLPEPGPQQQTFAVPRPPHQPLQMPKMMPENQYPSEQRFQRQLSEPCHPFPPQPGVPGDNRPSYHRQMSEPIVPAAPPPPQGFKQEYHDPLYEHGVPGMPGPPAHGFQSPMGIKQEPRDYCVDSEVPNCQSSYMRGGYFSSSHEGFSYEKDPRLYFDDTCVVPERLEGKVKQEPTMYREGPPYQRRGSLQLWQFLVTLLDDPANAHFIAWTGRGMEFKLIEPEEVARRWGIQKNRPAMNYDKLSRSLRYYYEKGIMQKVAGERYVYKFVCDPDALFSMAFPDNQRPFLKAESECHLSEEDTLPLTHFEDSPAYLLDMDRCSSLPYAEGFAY
# Summary of the method: as §1
# [3] = target: HSF1 (Homo sapiens, UniProt Q00613 1-529); settings: protein: recombinant; tags: N-terminal GST; chain copies: 3; dsDNA, one strand shown
# Chain of HSF1 (Q00613 whole entry): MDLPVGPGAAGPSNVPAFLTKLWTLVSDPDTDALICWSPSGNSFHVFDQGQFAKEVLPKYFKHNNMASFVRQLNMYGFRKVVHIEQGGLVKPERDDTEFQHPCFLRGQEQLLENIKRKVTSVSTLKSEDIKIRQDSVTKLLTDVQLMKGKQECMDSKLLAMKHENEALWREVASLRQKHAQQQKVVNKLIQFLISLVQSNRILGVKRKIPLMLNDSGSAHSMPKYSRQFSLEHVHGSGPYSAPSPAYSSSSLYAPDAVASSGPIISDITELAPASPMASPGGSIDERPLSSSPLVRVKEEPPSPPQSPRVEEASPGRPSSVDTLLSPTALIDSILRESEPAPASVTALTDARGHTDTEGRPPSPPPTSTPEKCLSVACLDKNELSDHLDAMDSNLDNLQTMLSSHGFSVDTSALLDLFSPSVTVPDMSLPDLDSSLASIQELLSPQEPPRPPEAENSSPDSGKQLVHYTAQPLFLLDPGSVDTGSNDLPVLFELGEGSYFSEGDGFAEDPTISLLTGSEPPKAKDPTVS
# Summary of the method: as §1
# [4] = target: T2, SPIC (Homo sapiens, UniProt Q8N5J4 1-248); settings: protein: recombinant; tags: N-terminal GST; dsDNA, one strand shown
# T2 sequence: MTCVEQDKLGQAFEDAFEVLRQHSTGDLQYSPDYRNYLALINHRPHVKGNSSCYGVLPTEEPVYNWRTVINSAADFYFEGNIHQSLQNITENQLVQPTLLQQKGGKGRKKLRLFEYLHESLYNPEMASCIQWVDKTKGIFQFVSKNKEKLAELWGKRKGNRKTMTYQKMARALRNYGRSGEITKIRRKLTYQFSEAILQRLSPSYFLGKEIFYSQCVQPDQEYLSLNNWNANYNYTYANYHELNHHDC
# Summary of the method: as §1
# [5] = target: ELF4 (Homo sapiens, UniProt Q99607 1-663); settings: protein: recombinant; tags: N-terminal GST; dsDNA, one strand shown
# Chain of ELF4 (Q99607 whole entry): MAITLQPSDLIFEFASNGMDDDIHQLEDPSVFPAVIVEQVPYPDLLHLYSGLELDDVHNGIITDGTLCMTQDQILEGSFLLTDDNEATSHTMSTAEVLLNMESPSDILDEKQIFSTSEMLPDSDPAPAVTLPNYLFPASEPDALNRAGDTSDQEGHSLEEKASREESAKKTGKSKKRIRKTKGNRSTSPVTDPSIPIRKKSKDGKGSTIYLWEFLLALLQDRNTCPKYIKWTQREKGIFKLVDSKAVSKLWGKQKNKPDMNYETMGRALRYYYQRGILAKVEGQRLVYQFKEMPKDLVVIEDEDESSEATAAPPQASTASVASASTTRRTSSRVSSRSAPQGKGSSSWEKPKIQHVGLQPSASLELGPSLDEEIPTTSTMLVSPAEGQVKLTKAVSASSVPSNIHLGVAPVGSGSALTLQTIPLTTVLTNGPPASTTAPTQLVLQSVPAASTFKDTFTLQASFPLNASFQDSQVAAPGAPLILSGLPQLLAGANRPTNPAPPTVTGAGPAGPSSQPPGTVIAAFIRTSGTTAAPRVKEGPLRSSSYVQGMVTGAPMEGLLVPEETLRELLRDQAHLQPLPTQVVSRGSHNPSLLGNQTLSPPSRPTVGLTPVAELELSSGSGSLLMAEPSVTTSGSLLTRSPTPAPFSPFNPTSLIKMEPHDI
# Summary of the method: as §1
# [6] = target: T3, ELK4 (Homo sapiens, UniProt P28324-2 1-405); settings: protein: recombinant; tags: N-terminal GST; dsDNA, one strand shown
# T3 sequence: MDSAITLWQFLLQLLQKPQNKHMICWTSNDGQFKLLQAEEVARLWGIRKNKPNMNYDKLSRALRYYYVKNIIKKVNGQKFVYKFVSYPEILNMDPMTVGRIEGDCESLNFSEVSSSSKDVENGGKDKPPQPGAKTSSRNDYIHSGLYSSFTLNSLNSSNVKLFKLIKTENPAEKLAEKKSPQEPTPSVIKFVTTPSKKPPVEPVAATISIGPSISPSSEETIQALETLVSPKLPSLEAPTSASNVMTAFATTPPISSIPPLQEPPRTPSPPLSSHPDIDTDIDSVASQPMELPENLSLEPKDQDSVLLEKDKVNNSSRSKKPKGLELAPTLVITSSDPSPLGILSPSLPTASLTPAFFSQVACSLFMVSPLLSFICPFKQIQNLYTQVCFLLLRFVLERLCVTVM
# Summary of the method: as §1
# [7] = target: T4, ETV2 (Homo sapiens, UniProt O00321 1-342); settings: protein: recombinant; tags: N-terminal GST; dsDNA, one strand shown
# T4 sequence: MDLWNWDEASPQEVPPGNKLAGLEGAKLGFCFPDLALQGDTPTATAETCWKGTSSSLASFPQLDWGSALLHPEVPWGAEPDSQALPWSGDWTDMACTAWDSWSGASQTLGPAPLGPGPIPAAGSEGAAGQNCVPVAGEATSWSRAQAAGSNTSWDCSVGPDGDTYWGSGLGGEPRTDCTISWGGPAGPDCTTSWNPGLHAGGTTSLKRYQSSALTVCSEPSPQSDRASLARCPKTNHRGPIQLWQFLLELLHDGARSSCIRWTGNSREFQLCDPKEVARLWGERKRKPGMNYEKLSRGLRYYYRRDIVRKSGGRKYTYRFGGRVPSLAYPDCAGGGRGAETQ
# Summary of the method: as §1
# [8] = target: T5, ELF3 (Homo sapiens, UniProt P78545 1-371); settings: protein: recombinant; tags: N-terminal GST; dsDNA, one strand shown
# T5 sequence: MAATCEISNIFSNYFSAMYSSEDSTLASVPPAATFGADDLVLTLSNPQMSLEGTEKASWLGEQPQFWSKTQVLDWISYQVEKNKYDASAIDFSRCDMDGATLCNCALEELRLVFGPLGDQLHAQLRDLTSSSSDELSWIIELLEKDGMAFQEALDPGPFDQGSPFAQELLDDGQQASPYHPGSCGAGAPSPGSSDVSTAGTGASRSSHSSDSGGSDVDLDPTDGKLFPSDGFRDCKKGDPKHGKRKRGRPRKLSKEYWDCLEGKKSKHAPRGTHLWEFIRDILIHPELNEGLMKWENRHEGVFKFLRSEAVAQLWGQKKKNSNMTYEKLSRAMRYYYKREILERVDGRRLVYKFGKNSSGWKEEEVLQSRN
# Summary of the method: as §1
# [9] = target: CRX (Homo sapiens, UniProt O43186 1-299); settings: protein: recombinant; tags: N-terminal GST; dsDNA, one strand shown
# Chain of CRX (O43186 whole entry): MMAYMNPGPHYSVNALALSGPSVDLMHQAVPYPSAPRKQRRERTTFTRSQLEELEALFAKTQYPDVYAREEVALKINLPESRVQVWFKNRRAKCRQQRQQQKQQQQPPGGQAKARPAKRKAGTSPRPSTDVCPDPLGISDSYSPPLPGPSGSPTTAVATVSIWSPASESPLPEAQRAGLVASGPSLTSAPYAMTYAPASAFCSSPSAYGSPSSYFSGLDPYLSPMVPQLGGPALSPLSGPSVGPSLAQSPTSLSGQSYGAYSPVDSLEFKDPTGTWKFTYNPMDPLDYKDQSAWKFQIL
# Summary of the method: as §1
# [10] = target: ETV1 (Homo sapiens, UniProt P50549 1-477); settings: protein: recombinant; tags: N-terminal GST; dsDNA, one strand shown
# Chain of ETV1 (P50549 whole entry): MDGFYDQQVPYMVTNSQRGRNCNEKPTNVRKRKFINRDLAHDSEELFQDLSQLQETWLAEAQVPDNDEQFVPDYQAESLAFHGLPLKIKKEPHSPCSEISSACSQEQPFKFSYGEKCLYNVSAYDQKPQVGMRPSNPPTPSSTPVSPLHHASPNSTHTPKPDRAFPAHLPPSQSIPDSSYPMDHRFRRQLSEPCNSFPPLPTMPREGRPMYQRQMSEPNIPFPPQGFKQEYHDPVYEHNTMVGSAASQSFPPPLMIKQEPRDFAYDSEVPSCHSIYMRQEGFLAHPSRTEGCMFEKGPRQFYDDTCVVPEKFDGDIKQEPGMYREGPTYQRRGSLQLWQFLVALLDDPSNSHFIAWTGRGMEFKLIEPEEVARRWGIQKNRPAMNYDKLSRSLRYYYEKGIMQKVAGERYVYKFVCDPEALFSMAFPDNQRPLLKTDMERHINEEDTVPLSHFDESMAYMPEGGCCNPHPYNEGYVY
# Summary of the method: as §1
sequence,measurement,setting,value
TGGTAA,binding signal,[1],"1.15 fold enrichment (6-mer frequency, TF over GST control)"
same,binding signal,[2],"1.23 fold enrichment (6-mer frequency, TF over GST control)"
same,binding signal,[3],"1.45 fold enrichment (6-mer frequency, TF over GST control)"
same,binding signal,[4],"1.09 fold enrichment (6-mer frequency, TF over GST control)"
same,binding signal,[5],"1.23 fold enrichment (6-mer frequency, TF over GST control)"
same,binding signal,[6],"1.39 fold enrichment (6-mer frequency, TF over GST control)"
same,binding signal,[7],"1.3 fold enrichment (6-mer frequency, TF over GST control)"
same,binding signal,[8],"1.15 fold enrichment (6-mer frequency, TF over GST control)"
same,binding signal,[9],"1.51 fold enrichment (6-mer frequency, TF over GST control)"
same,binding signal,[10],"1.27 fold enrichment (6-mer frequency, TF over GST control)"
